# Source: the supplement of paper PMC10849652
# The full data set covers some 8,800 targets. This sample favours those with a hit. About 0.5% of all pairs of compound and target were hits. Values without a mark were called inactive.
# Compound: C1=CC=C(C=C1)[C@H](COC2=CC3=C(C=C2)NC(=O)N3)NC(=O)C4=CC=CN(C4=O)CC5=CC(=C(C=C5)F)F
# Test: log2 fold change, soluble protein after heating vs DMSO (PISA); higher = thermal stabilisation; K562 lysate, 10 uM; active = over 0.2 and 3.5 SD of the protein, either way, in both replicates (recomputed)
# Summary of the method: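 Quantification was by TMTpro 16plex LC-MS/MS with equalised channel sums, applied to the supernatant after 21,000xg for 90 min. Samples were crude K562 extract at 1 mg/mL protein in PBS pH 7.4 with 1 mM MgCl2, treated with 10 μM compound for 30 min, heated for 3 min across 48°C-58°C, pooled and brought to 0.5% NP-40 at 4°C. Values are log-two fold changes in thermal stability relative to solvent controls, from duplicates.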
# Chain of UniProt P57737 (P57737 whole entry, looked up): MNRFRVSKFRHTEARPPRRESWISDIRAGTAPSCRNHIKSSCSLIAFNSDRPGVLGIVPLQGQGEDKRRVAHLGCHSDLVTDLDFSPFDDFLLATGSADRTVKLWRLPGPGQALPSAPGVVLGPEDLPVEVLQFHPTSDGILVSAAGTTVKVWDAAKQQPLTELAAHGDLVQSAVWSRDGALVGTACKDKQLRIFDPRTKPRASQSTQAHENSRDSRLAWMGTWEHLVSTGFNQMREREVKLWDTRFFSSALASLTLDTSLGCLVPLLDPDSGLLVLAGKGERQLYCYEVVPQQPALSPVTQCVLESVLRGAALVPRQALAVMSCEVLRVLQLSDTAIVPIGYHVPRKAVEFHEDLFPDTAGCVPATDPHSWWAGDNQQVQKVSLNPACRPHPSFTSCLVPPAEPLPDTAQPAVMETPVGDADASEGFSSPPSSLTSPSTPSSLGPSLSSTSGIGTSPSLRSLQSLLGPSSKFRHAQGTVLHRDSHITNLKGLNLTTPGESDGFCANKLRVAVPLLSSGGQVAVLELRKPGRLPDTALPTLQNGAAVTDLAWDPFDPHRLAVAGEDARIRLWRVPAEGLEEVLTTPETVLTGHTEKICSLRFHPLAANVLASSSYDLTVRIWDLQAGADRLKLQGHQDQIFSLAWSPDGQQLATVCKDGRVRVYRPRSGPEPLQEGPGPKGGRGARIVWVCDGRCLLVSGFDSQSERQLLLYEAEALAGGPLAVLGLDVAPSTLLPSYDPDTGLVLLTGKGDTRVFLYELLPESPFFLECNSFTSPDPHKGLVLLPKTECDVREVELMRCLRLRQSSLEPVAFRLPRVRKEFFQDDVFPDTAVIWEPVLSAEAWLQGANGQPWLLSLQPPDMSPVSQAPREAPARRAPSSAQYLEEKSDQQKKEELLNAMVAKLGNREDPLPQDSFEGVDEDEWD
# Chain of UniProt Q8IWF6 (Q8IWF6 whole entry, looked up): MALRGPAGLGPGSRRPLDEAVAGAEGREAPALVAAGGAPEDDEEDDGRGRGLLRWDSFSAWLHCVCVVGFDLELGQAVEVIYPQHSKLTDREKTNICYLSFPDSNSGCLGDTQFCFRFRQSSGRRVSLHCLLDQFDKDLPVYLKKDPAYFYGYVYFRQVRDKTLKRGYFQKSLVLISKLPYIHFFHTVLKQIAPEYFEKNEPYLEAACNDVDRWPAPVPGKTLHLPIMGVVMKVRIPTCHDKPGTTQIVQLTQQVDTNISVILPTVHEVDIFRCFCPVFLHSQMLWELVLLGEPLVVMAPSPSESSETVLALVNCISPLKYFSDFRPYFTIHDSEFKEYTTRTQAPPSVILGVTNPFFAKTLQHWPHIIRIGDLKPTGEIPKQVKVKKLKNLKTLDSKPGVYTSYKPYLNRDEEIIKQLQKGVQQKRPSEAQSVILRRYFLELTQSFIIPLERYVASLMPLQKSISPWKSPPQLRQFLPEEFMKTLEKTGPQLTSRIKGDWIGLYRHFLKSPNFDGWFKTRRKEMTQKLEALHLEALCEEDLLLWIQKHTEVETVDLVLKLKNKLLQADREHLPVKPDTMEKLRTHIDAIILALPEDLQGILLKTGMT
# Chain of UniProt P48730 (P48730 whole entry, looked up): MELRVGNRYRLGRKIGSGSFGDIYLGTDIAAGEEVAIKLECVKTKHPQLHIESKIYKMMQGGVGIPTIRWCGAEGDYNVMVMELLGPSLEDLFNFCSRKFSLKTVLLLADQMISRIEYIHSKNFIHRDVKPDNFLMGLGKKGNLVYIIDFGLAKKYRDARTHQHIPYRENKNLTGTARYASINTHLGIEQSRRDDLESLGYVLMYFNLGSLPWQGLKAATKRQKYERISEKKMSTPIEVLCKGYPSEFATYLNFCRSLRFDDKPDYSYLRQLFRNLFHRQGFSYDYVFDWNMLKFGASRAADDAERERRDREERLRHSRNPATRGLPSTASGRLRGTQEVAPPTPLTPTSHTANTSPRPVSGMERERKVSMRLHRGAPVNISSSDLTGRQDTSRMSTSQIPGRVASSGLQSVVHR
# Chain of UniProt P67870 (P67870 whole entry, looked up): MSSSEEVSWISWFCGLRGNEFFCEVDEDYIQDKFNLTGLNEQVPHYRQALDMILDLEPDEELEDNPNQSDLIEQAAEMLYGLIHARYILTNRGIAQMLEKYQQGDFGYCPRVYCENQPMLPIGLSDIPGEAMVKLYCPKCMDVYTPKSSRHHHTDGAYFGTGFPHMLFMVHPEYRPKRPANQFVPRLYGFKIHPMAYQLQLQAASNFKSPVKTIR
# Chain of UniProt Q9H5X1 (Q9H5X1 whole entry, looked up): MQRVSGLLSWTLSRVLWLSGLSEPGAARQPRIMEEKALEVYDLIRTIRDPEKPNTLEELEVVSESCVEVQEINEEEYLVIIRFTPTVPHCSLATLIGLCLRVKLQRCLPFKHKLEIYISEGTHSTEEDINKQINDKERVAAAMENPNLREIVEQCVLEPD
# Chain of UniProt Q96KA5 (Q96KA5 whole entry, looked up): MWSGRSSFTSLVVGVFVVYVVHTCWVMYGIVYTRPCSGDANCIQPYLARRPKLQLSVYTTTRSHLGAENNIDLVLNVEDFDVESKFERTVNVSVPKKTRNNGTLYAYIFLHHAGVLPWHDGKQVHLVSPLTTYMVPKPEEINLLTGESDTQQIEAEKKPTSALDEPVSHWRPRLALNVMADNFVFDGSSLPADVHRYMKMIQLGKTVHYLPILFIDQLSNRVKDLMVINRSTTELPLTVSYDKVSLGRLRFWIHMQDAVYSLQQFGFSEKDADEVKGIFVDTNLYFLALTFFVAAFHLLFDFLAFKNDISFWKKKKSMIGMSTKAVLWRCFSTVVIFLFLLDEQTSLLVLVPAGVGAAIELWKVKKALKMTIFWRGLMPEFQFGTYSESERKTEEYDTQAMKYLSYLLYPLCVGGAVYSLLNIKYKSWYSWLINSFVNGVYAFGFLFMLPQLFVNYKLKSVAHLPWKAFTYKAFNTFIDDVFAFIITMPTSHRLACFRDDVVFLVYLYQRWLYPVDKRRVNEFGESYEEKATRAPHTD
# Chain of UniProt Q9UBU7 (Q9UBU7 whole entry, looked up): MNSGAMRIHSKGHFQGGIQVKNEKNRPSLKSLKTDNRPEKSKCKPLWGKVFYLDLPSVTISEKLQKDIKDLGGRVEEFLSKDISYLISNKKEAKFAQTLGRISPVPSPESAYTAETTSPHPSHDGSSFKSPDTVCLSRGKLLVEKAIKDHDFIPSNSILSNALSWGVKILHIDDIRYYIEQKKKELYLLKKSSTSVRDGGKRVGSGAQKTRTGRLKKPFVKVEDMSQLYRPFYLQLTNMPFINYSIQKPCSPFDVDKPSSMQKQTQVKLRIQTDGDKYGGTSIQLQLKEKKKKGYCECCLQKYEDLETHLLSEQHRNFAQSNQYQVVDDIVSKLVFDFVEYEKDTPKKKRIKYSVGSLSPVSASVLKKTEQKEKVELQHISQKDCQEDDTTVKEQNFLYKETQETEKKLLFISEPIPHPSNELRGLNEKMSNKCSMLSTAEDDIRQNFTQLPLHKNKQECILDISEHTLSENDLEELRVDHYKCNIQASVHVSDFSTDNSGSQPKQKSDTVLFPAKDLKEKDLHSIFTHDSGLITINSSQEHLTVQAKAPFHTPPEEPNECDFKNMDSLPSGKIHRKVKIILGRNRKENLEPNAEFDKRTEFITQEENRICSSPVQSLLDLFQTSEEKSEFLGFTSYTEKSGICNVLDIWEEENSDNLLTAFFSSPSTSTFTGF
# Chain of UniProt Q9NPI6 (Q9NPI6 whole entry, looked up): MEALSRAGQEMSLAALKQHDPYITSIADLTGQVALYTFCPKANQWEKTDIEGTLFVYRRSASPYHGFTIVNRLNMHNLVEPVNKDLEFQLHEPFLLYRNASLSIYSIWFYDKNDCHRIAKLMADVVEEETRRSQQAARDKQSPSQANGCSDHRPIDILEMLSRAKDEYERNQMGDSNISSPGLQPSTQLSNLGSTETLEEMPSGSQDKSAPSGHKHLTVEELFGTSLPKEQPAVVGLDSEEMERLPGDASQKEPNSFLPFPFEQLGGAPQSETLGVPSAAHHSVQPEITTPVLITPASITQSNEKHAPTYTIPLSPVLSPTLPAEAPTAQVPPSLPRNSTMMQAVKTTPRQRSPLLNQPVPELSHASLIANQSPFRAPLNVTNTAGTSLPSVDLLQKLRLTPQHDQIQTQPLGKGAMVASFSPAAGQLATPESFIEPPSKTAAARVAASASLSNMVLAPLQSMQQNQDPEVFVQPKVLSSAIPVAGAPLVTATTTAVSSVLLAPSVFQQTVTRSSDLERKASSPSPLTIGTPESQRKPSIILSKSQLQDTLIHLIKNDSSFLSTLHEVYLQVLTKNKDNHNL
# Chain of UniProt Q8WYA6 (Q8WYA6 whole entry, looked up): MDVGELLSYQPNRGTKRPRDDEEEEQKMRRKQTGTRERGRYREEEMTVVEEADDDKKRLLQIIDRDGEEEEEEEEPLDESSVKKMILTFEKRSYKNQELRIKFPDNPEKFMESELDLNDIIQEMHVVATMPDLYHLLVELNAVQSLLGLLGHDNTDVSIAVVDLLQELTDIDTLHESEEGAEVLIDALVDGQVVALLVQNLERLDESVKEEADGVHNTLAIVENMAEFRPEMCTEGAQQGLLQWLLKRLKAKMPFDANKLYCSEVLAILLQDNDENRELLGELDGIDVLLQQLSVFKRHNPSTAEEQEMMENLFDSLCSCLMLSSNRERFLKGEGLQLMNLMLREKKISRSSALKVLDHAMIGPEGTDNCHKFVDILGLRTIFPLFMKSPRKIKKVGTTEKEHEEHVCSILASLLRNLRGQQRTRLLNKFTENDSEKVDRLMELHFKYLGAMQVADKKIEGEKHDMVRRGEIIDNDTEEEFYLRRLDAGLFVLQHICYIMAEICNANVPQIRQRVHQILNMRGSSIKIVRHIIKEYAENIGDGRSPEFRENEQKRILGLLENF
# Chain of UniProt Q9BY43 (Q9BY43 whole entry, looked up): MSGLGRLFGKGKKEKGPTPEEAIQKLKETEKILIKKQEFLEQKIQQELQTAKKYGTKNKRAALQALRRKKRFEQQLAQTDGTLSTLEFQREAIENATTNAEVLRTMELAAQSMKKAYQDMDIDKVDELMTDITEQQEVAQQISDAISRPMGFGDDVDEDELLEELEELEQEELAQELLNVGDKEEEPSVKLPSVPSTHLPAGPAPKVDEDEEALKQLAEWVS
row,Target,log2 fold change
1,COX20 isoform 2 (UniProt Q5RI15),0.01
2,CTNNBL1 (UniProt Q8WYA6),-0.003
3,CYP24A1 (UniProt Q07973),0.02
4,DLGAP5 (UniProt Q15398),0.029
5,DOCK8 (UniProt Q8NF50),-0.011
6,DBF4 (UniProt Q9UBU7),0.073
7,CORO1A (UniProt P31146),-0.024
8,CLASP1 (UniProt Q7Z460),-0.019
9,DFFB (UniProt O76075),0.06
10,CLPTM1L (UniProt Q96KA5),-0.075
11,COL6A5 (UniProt A8TX70),0.025
12,CLP1 (UniProt Q92989),-0.023
13,DHCR7 (UniProt Q9UBM7),-0.107
14,COG3 (UniProt Q96JB2),-0.03
15,CNTN4 (UniProt Q8IWV2),0.046
16,CIAO2A (UniProt Q9H5X1),-0.049
17,DAZAP1 (UniProt Q96EP5),0.011

row,Target,log2 fold change
1,CSNK2A2 (UniProt P19784),-0.02
2,DCP1A (UniProt Q9NPI6),-0.011
3,CLIC2 (UniProt O15247),-0.022
4,CSTB (UniProt P04080),-0.031
5,CSNK1D (UniProt P48730),-0.027
6,CKAP2 (UniProt Q8WWK9),0.052
7,CNOT2 (UniProt Q9NZN8),0.019
8,CLUH (UniProt O75153),0.03
9,DENND6A (UniProt Q8IWF6),-0.101
10,CSNK2B (UniProt P67870),-0.02
11,CORO7 isoform 3 (UniProt P57737),-0.003
12,CHMP4A isoform 2 (UniProt Q9BY43),0.035
13,CINP isoform 3 (UniProt Q9BW66),-0.016
14,CLCN3 (UniProt P51790),0.094
15,CHUK (UniProt O15111),-0.02
16,CSTF2 (UniProt P33240),-0.027
17,CLIP1 isoform 1 (UniProt P30622),0.04
